This note sets out measurements from PubChem BioAssay.

The target of one experiment is Albumin (Bos taurus) (UniProt P02769). As to the kind of experiment: compounds binding labelled BSA control protein – biochemical, small-molecule microarray, Alexa647 label, 635/667 nm fluorescence, artefact control for SMM control protein annotation, profiling panel (AID 1118).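 Also: score merges 667 nm emission intensity and signal-to-noise per printed compound spot.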 Conditions: BSA-A647 binding, fluorescence 635 nm, higher = more signal.
Experiment [1] can be described thus: probe aXIP binding to arrayed compounds – biochemical, NeuroSMM set, 635/667 nm fluorescence, primary screen (AID 1119).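 Also: probe is the protein aXip251-270 applied at 1 µg/mL to compound-printed slides; binding of probe to printed compounds measured as 667 nm fluorescence plus signal to noise.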 The settings on record: small-molecule microarray, higher = more signal, called active from +8 up or from −8 down.
A short description of experiment [2]: probe aNOTCH3 binding on compound microarray – biochemical, small-molecule microarray, 635/667 nm fluorescence, primary screen (AID 1120).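 Also: probe is a biotin-tagged antibody raised against NOTCH3 rather than NOTCH3 protein; score merges spot fluorescence near 667 nm with spot signal to noise.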 Conditions: higher = more signal.
Experiment [3] is described as follows: probe aNOTCH2 binding on compound microarray – biochemical, small-molecule microarray, 635/667 nm fluorescence, primary screen (AID 1121).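 Also: score merges feature fluorescence read at 667 nm with its signal to noise.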 Conditions: higher = more signal.
Experiment [4] has as its target Carbonic anhydrase 2 (Homo sapiens) (UniProt P00918). Briefly: compounds binding carbonic anhydrase 2 – biochemical, small-molecule microarray, Alexa647-labelled CAII, profiling panel (AID 1122). Conditions: CAII-A647 binding fluorescence, higher = more signal.
Experiment [5] can be described thus: COS7 lysate on small-molecule microarray, probe aHis, 635 nm (AID 1123).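 Also: z-score combines 667nm fluorescence intensity with signal-to-noise per printed compound spot.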 Conditions: COS7 cell lysate, fluorescence, higher = more signal.
The nature of experiment [6]: probe aLAP1 signal on lysate-treated microarray – cell lysate, small-molecule microarray, COS7 lysate, primary screen (AID 1124).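 Also: lysate comes from COS7 cells expressing LAP1 and is applied at 0.3 µg/mL; score merges spot fluorescence near 667 nm with signal-to-noise over triplicate slides.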 The settings on record: probe aLAP1, fluorescence, higher = more signal.
In a further experiment the test system is Sam68 (KHDRBS1). Briefly: compounds binding KHDRBS1 protein – biochemical, small-molecule microarray, 635 nm fluorescence, primary screen (AID 1125).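 Also: score merges 667 nm channel intensity with signal to noise over triplicate slides.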 Conditions: higher = more signal.
The subject of experiment [7] is Chordin-like protein 2 (CHRDL2). As to the kind of experiment: compounds binding chordin-like 2 – biochemical, small-molecule microarray, 635 nm fluorescence, primary screen (AID 1126).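 Also: printed compound slides probed with Chrdl2 protein at 4 µg/mL for 1 h at 4 C; score merges 667 nm emission intensity with signal to noise over three replicate slides.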 The settings on record: fluorescence 635 nm, higher = more signal.
Experiment [8] addresses Concanavalin-A (Canavalia ensiformis) (UniProt P02866). As to the kind of experiment: compounds binding concanavalin A lectin – biochemical, small-molecule microarray, Alexa647 label, 635 nm, artefact control for SMM control protein annotation, primary screen (AID 1127).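 Also: z combines 667 nm emission intensity with signal-to-noise across three replicate slides.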 Conditions: ConA-A647 binding fluorescence, higher = more signal.
Experiment [9] in a line: compounds binding Alexa647 anti-His antibody – biochemical, small-molecule microarray, 635 nm fluorescence, artefact control for SMM control protein annotation, primary screen (AID 1128).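 Also: score merges feature fluorescence with signal-to-noise for each printed compound spot.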 The settings on record: higher = more signal.
In experiment [10] the test system is Human papillomavirus type 1a E7 protein (residues 1-88). As to the kind of experiment: HPV1a E7 small-molecule binders, primary screen, biochemical, small-molecule microarray, residues 1-88, 635 nm (AID 1129). The settings on record: small-molecule microarray binding, fluorescence 635 nm; higher = more signal.
Experiment [11] addresses Focal adhesion kinase 1 (Homo sapiens) (UniProt Q05397). Briefly: PTK2 protein binding on printed compound slides – biochemical, small-molecule microarray, 635/667 nm fluorescence, BSA, DTT, primary screen (AID 1130).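 Also: composite of spot emission at 667 nm and signal to noise over triplicate slides.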 The settings on record: 635 nm fluorescence, higher = more signal.
The test system of experiment [12] is Fibrinogen (Alexa647-labelled). As to the kind of experiment: Alexa647-fibrinogen binding to printed small molecules – biochemical, small-molecule microarray, 635/667 nm fluorescence, artefact control for SMM control-protein annotation, profiling panel (AID 1131).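 Also: z-score merges 667 nm fluorescence with per-spot signal-to-noise over triplicate slides.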 Conditions: fibrinogen-A647 binding fluorescence, higher = more signal.
Experiment [13] addresses Follistatin (Homo sapiens) (UniProt P19883). Briefly: FST protein binding to printed compounds – biochemical, small-molecule microarray, 635/667 nm fluorescence, primary screen (AID 1132). Conditions: 635 nm fluorescence, higher = more signal.
The target in experiment [14] is Fibroblast growth factor 2 (Homo sapiens) (UniProt P09038). Briefly: basic fibroblast growth factor binding to printed compounds – biochemical, small-molecule microarray, 635/667 nm fluorescence, primary screen (AID 1133). The settings on record: FGF2, fluorescence 635/667, higher = more signal.
Experiment [15] can be described thus: JC-1 mitochondrial potential readout, lung cancer cells – cell-based, A549, JC-1 fluorescence, basal, 24 h, 100 nL, profiling panel (AID 1138).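 Also: A549 lung adenocarcinoma cells under basal conditions with no added stimulus; test concentration not given here.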 Conditions: higher = more signal.
A further experiment concerns Lefty1. As to the kind of experiment: Lefty1 protein binding to printed compounds – biochemical, small-molecule microarray, 635/667 nm fluorescence, primary screen (AID 1139). Conditions: fluorescence 635/667, higher = more signal.
Experiment [16] concerns wheat germ agglutinin (Triticum aestivum), Alexa647-labelled. Briefly: Alexa647-WGA lectin binding to printed small molecules – biochemical, small-molecule microarray, 635/667 nm fluorescence, artefact control for SMM control-protein annotation, profiling panel (AID 1140).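 Also: score merges 667 nm feature emission with signal to noise over triplicate slides.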 Conditions: WGA-A647 binding, 635 nm fluorescence, higher = more signal.
The target of experiment [17] is Luciferin 4-monooxygenase (Photinus pyralis) (UniProt P08659). As to the kind of experiment: inhibition of purified Photinus pyralis luciferase – biochemical, luminescence, purified enzyme, 2006 set, primary screen (AID 1141).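 Also: cell-free assay with purified firefly luciferase at 100 ng per well in PBS; test concentration not given here.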 The settings on record: purified firefly luciferase, SteadyGlo luminescence, 30 min; higher = more signal, called active from +8 up or from −8 down.

The structures appear in SMILES notation. Activity calls are given as the source filed them.

Chain of Focal adhesion kinase 1 (Homo sapiens) (Q05397 whole entry, looked up): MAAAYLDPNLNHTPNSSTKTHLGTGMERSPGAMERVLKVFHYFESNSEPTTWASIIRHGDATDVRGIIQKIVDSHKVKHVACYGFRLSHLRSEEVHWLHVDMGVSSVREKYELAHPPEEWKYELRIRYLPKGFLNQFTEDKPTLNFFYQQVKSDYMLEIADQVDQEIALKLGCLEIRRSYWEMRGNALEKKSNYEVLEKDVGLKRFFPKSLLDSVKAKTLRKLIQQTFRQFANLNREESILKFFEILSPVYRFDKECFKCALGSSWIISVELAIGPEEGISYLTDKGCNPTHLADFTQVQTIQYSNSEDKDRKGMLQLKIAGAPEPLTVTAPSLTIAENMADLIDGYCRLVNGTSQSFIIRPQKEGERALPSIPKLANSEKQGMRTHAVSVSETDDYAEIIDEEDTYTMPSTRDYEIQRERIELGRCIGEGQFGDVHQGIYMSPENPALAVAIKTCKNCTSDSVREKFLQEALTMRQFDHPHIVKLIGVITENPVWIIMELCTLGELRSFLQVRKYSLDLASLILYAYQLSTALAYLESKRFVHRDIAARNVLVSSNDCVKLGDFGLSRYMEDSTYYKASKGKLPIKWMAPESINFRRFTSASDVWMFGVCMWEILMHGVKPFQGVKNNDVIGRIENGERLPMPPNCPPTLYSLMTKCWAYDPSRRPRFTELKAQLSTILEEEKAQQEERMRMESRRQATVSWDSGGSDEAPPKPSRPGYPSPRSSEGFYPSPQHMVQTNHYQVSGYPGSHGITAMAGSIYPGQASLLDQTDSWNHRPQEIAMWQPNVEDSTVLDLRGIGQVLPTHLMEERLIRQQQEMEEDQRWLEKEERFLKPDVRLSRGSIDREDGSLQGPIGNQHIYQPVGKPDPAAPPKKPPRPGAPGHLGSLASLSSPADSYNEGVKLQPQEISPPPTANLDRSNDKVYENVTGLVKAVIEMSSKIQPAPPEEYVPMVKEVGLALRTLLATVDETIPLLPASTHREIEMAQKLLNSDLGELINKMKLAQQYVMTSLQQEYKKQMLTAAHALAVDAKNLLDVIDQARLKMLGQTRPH
Chain of Follistatin (Homo sapiens) (P19883 whole entry, looked up): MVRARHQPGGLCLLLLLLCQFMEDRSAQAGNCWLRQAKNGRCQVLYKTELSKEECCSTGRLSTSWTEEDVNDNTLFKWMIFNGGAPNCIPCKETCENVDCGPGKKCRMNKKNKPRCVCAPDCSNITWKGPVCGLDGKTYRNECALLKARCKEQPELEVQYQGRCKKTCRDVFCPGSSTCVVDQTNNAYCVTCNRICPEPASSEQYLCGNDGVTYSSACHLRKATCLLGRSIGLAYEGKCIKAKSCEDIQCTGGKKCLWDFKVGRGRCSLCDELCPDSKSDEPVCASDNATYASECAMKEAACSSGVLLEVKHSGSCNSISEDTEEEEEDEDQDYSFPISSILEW
Chain of Luciferin 4-monooxygenase (Photinus pyralis) (P08659 whole entry, looked up): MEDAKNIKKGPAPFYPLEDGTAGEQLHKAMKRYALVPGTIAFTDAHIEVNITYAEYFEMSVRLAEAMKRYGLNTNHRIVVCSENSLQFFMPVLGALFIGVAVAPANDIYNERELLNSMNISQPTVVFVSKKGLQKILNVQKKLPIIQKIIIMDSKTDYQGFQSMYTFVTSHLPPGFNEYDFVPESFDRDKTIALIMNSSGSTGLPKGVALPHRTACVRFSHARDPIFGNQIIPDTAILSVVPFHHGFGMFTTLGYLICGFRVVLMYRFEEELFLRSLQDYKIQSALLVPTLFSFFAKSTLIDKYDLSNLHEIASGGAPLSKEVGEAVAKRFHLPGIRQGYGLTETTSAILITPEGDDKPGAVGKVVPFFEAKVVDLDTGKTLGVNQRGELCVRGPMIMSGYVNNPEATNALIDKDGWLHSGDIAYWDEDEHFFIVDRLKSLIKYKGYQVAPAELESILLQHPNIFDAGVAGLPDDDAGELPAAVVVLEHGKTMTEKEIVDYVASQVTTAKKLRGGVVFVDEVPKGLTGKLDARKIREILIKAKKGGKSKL
Chain of Fibroblast growth factor 2 (Homo sapiens) (P09038 whole entry, looked up): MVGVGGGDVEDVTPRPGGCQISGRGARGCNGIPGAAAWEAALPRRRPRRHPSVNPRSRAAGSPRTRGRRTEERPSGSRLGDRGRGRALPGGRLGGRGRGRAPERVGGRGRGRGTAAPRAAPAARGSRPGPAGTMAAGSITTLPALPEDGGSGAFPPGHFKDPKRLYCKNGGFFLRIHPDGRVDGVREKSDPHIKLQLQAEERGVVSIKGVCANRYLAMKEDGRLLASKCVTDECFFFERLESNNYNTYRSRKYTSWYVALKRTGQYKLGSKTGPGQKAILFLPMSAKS
Chain of Albumin (Bos taurus) (P02769 whole entry, looked up): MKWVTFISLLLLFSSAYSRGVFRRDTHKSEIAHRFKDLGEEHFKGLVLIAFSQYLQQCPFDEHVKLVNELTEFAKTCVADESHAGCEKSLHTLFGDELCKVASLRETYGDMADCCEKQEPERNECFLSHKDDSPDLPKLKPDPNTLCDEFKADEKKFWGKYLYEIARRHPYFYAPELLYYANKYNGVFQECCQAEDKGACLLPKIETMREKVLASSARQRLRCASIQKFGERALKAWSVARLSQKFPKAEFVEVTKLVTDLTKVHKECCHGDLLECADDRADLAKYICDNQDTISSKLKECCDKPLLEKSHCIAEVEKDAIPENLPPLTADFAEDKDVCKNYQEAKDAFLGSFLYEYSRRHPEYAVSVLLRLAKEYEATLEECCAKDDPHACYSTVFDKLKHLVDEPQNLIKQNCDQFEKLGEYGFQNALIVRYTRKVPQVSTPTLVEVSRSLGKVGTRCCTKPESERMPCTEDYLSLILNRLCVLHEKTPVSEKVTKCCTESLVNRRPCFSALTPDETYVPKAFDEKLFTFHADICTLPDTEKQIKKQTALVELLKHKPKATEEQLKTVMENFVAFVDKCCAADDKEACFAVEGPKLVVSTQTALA
Chain of Concanavalin-A (Canavalia ensiformis) (P02866 whole entry, looked up): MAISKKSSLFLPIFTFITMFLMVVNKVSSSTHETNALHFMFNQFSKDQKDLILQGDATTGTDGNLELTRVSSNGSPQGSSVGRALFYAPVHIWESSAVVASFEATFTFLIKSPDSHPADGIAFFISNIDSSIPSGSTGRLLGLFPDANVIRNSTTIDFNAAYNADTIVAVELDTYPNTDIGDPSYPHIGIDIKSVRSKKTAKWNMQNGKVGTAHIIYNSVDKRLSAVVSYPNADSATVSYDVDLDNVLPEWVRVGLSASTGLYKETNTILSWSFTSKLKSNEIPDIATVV

As to `COCC(=C=CC[C@@H](O)c1cccc(OCCO)c1)CCO`, the composite z-score in the experiment with Albumin (Bos taurus) is 0.682; in experiment [2], -0.0293; in experiment [3], 0.011; in experiment [4], 0.708; in experiment [5], 0.562; in [6], 1.41. Further, the composite z-score in the experiment on Sam68 (KHDRBS1) is 0.381; in experiment [7], -0.325; in experiment [8] it was 0.856; in experiment [9], -0.128; in experiment [10], -0.113; in [11] it was -0.128. For the same compound, the composite z-score in experiment [12] amounted to 0.984; in experiment [13] it was 0.734; in experiment [14], 0.377; in the experiment on Lefty1, 0.565; in experiment [16] it was 1.1. Moreover, the composite Z-score in experiment [1] was 0.0124 (inactive). Moreover, the z-score in experiment [15] is 0.293; in [17] it was -1.31 (inactive).

With `CCOC(=O)C[C@H]1[C@H](OC(=O)c2ccccc2-c2ccccc2)[C@@H](NC(=O)c2ccccc2)c2cc(OCCCO)ccc2N1C(=O)c1ccccc1`, the composite z-score in the experiment with Albumin (Bos taurus) was 0.505; in experiment [2], -0.0647; in experiment [3], -0.019; in experiment [4] it was 0.666; in [5], 0.677; in experiment [6] it was 0.513. For the same compound, the composite z-score in the experiment on Sam68 (KHDRBS1) was 0.42; in experiment [7], 0.116; in [8], 0.178; in [9], -0.356; in experiment [10], 0.558; in experiment [11], 0.59. Moreover, the composite z-score was 0.847 in experiment [12]; 0.378 in experiment [13]; 0.673 in [14]; 0.292 in the experiment with Lefty1; 0.0533 in [16]. For the same compound, the composite Z-score in [1] was -0.383 (inactive). Moreover, the z-score in experiment [15] is 0.629; in [17], 0.354 (inactive).

`Nc1cc(Br)ccc1C(=O)O`: the composite z-score with Albumin (Bos taurus) was 0.235; in experiment [2], 0.0026; in experiment [3], -0.117; in experiment [4], 0.18; in [5] it was -0.12; in experiment [6], -0.0137. The composite z-score with Sam68 (KHDRBS1) is 0.213; in experiment [7], -0.079; in experiment [8] it was 0.713; in experiment [9], 1.28; in experiment [10], 0.319; in [11] it was 0.5. Also, the composite z-score in [12] is 0.777; in [13] it was 0.181; in experiment [14], 0.372; with Lefty1, -0.0916; in [16], 0.863. The composite Z-score in experiment [1] is 2.13 (inactive). Besides, the z-score in experiment [15] is 1.28; in experiment [17] it was -1.1 (inactive).

`COCCOC(=O)N1C(=O)[C@@]2(c3cc(C#Cc4ccc(OC)cc4)ccc31)[C@H](C(=O)NC[C@H](O)c1ccccc1)[C@H]1C(=O)O[C@H](c3ccccc3)[C@H](c3ccccc3)N1[C@@H]2c1ccc(OCCO)cc1`: the composite z-score with Albumin (Bos taurus) is 0.101; in experiment [2], 0.0397; in experiment [3], -0.146; in [4] it was 0.441; in experiment [5] it was 1.72; in experiment [6], 0.313. Also, the composite z-score is 1.3 with Sam68 (KHDRBS1); 0.195 in experiment [7]; 1.09 in experiment [8]; 1.24 in experiment [9]; 1.2 in [10]; -0.103 in [11]. For the same compound, the composite z-score in experiment [12] was found to be 0.801; in [13], 1.29; in experiment [14] it was 1.01; in the experiment on Lefty1 it was 1.15; in [16], 0.815. Further, in experiment [1], the composite Z-score is -0.014 (inactive). The z-score was -1.77 in experiment [15] and -0.459 (inactive) in experiment [17].

As for `CC(C)CNC(=O)[C@@H]1c2ccccc2C(=O)N(C2CCCCC2)[C@H]1c1ccc(CO)cc1`, the composite z-score is -0.183 with Albumin (Bos taurus); -0.159 in [2]; -0.118 in experiment [3]; 0.694 in experiment [4]; 2.44 in experiment [5]; -0.264 in experiment [6]. Further, the composite z-score in the experiment on Sam68 (KHDRBS1) was 0.369; in experiment [7] it was -0.718; in experiment [8], -0.0374; in experiment [9], 0.978; in [10], 0.589; in [11], -0.292. The composite z-score was -0.467 in experiment [12]; 0.196 in [13]; -0.184 in [14]; -0.991 with Lefty1; -0.321 in [16]. Further, the composite Z-score in experiment [1] is 1.32 (inactive). For the same compound, the z-score in experiment [15] is 1.83; in [17], -1.66 (inactive).

`CC(C)C(=C=CC[C@@H](O)c1cccc(OCCO)c1)C[C@@H](O)COCc1ccccc1`: the composite z-score with Albumin (Bos taurus) is 0.15; in experiment [2], -0.0708; in experiment [3], -0.0865; in experiment [4], 0.763; in experiment [5] it was 0.75; in experiment [6], 0.102. Further, the composite z-score in the experiment with Sam68 (KHDRBS1) was -0.0876; in experiment [7], -0.456; in experiment [8] it was 0.346; in experiment [9], 0.292; in experiment [10] it was 0.158; in [11] it was -0.276. Further, the composite z-score amounted to 0.0013 in [12]; 0.844 in [13]; 0.34 in experiment [14]; 0.318 with Lefty1; 0.866 in experiment [16]. The composite Z-score in [1] was -1.39 (inactive). Besides, the z-score in experiment [15] was 1.6; in [17], -2.11 (inactive).
